Assay results published in PubChem BioAssay (NCATS).
“And” between values parts separate entries of the source, which are not always exact repeats. Identical values can stand only once. Results filed as inconclusive are left out. The source made the active and inactive calls. Unless noted, calls come from the whole dose curve; as a rule, active = well fitted curve in the direction sought with a large enough effect; inconclusive = small, poorly fitted or top-dose-only effect, or another doubt; inactive = no such curve, though single readings can be large; an effect the other way counts as inactive or inconclusive.

Legend:
[1] = Cell Viability - MRC5 (AID 434; calls by dose curve;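 note: potency is the fitted concentration of half-maximal effect; potency reflects cytotoxicity seen as loss of intracellular ATP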); settings: MRC5 lung fibroblast viability, qHTS
Outline: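 qHTS cytotoxicity in human lung fibroblast MRC5 cells; 40 hr treatment, 37 °C; cellular ATP by luciferase luminescence; DMSO = 0%, 100 uM tamoxifen = 100% inhibition; Hill-fit AC50.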

[2] = Cell Viability - N2a (AID 540); settings: N2a mouse neuroblastoma cell viability; at 92.2 µM (top of the series);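 note: plate controls were DMSO alone for no effect and tamoxifen control for full effect; nearly all actives have a fitted effect of over 45% in size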
Outline: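 Mouse neuroblastoma N2a cells, 1500/well, exposed to compounds 40 h at 37 °C in complete medium. Viability measured as cellular ATP by CellTiter-Glo luminescence; AC50 from Hill fits of concentration-response.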

[3] = Cell Viability - NIH 3T3 (AID 541); settings: NIH 3T3 cell viability, qHTS; at 92.2 µM (top of the series);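 note: plate controls were DMSO alone for no effect and tamoxifen positive control for full effect; nearly all actives have a fitted effect of over 25% in size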
Outline: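 Mouse NIH 3T3 fibroblasts, 1000 cells/well, rested 5 hr at 37 °C, then exposed to compound for 40 hr at 37 °C in complete medium. Viability read as intracellular ATP by CellTiter-Glo luminescence; AC50 from Hill-equation fits of concentration-response data.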

[4] = Cell Viability - HUV-EC-C (AID 542); settings: HUV-EC-C endothelial cell viability, qHTS; series mostly up to 92.2 µM; note: % is set by controls: 0 for no effect and ±100 for the full control effect; nearly all actives have a fitted effect of over 35% in size
Outline: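 HUV-EC-C human vascular endothelial cells, 1000/well, exposed to compound for 40 hr at 37 °C in complete medium. Intracellular ATP was read by CellTiter-Glo luminescence. AC50 came from Hill-equation fits of concentration-response data.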

[5] = Cell Viability - Renal Proximal Tubule (AID 545); settings: renal proximal tubule cells viability; series mostly up to 91.7 µM;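 note: 0% = DMSO only and -100% = 100 µM tamoxifen; nearly all actives have a fitted effect of over 40% in size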
Outline: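 Rat renal proximal tubule primary cells, 1000/well, exposed to compounds for 40 hr at 37 °C in complete medium; cellular ATP read by CellTiter-Glo luminescence. AC50 from concentration-response fitted with standard Hill equation.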

[6] = Cell Viability - Mesenchymal (AID 546); settings: mesenchymal cells viability, qHTS; series mostly up to 91.7 µM;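 note: cells exposed to compound for 40 hours before reading; 0% = DMSO only and -100% = 100 µM tamoxifen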
Outline: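 AC50 values reflect the drop in intracellular ATP in a human kidney mesenchymal line derived from normal glomeruli. Treatment lasts 40 hr at 37 °C in complete medium, and the signal comes from CellTiter-Glo luminescence.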

[7] = Cellular Toxicity (caspase-3) HUV-EC-C (AID 656); settings: HUV-EC-C cells, caspase-3 activation (apoptosis), vehicle = 0, 100 µM tamoxifen = 100%; series mostly up to 92.2 µM;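 note: 0% = DMSO basal and 100% = 100 µM tamoxifen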
Outline: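 HUV-EC-C cells (1000/well) in complete medium, compound-treated 16 h at 37 °C; caspase-3/7 activity read by Caspase-Glo 3/7 luminescence. Normalized to DMSO (basal) and 100 uM tamoxifen (100%); AC50 from Hill-equation concentration-response fits.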

[8] = Cellular Toxicity (caspase-3) SHSY5Y (AID 657); settings: SH-SY5Y caspase-3 activation, DMSO zero, 10 µM staurosporine = 100%; series mostly up to 91.7 µM
Outline: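 SH-SY5Y human neuroblastoma cells, 1500/well, exposed to compound for 16 hours at 37 °C in complete medium. Caspase-3/7 activity read by Caspase-Glo luminescence after 1 hr at room temperature, normalized to DMSO and 10 uM staurosporine; AC50 from Hill fit.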

[9] = Cellular Toxicity (caspase-3) BJ (AID 658); settings: BJ fibroblasts, luminescence, normalized: DMSO 0%, staurosporine 100%; series mostly up to 91.7 µM;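 note: 0% = DMSO basal and 100% = 10 µM staurosporine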
Outline: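 Readout: Caspase-Glo 3/7 luminescence increase in BJ cells after 16 hr treatment at 37 °C. Staurosporine and tamoxifen served as positive controls; AC50 values came from Hill modelling of data normalized to DMSO and 10 uM staurosporine.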

[10] = molecular target: Estrogen receptor (Homo sapiens) (UniProt P03372); assay: qHTS assay for small molecule agonists of estrogen receptor alpha signaling (AID 588514; calls by dose curve;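 note: 0% = vehicle only and 100% = reference agonist; nearly all actives have a fitted effect of over 70% in size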); settings: ER-alpha-UAS-bla HEK293, beta-lactamase ratio, 18 h; series mostly up to 76.8 µM
Chain of Estrogen receptor (Homo sapiens) (P03372 whole entry, looked up): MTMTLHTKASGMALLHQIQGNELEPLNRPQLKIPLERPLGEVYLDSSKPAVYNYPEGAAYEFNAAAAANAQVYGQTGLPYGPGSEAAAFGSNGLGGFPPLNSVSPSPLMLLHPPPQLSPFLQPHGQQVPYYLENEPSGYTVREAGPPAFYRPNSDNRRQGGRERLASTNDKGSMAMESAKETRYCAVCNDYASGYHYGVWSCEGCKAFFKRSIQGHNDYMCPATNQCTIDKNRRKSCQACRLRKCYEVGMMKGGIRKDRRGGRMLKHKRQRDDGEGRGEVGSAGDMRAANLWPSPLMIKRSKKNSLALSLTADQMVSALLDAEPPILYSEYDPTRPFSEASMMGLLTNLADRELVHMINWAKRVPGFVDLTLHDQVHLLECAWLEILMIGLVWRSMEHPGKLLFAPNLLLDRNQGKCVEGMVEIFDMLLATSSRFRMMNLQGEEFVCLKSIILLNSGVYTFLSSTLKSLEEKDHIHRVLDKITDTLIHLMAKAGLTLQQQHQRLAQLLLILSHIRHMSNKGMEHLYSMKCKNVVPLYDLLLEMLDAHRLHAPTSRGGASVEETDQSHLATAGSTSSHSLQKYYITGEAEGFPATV
Outline: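 ER-alpha-UAS-bla GripTite HEK293 cells, 5000/well in 2% charcoal/dextran-stripped FBS medium, treated with compound titrations 18 h at 37 C. CCF4 beta-lactamase read by fluorescence after 2 h RT; normalised to 20 nM 17-beta-estradiol (100%) and DMSO (0%), Hill fit for EC50 and efficacy.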

[11] = molecular target: Androgen receptor (Homo sapiens) (UniProt P10275); assay: qHTS assay for small molecule agonists of androgen receptor signaling (AID 588515; active = well fitted curve in the direction sought with a large enough effect in the signal ratio, with a control signal flat; the % refers to the signal ratio; note: % is set by controls: 0 for no effect and ±100 for the full control effect); settings: AR-UAS-bla HEK293, beta-lactamase ratio, agonist 16 h; stronger effect = higher value
Chain of Androgen receptor (Homo sapiens) (P10275 whole entry, looked up): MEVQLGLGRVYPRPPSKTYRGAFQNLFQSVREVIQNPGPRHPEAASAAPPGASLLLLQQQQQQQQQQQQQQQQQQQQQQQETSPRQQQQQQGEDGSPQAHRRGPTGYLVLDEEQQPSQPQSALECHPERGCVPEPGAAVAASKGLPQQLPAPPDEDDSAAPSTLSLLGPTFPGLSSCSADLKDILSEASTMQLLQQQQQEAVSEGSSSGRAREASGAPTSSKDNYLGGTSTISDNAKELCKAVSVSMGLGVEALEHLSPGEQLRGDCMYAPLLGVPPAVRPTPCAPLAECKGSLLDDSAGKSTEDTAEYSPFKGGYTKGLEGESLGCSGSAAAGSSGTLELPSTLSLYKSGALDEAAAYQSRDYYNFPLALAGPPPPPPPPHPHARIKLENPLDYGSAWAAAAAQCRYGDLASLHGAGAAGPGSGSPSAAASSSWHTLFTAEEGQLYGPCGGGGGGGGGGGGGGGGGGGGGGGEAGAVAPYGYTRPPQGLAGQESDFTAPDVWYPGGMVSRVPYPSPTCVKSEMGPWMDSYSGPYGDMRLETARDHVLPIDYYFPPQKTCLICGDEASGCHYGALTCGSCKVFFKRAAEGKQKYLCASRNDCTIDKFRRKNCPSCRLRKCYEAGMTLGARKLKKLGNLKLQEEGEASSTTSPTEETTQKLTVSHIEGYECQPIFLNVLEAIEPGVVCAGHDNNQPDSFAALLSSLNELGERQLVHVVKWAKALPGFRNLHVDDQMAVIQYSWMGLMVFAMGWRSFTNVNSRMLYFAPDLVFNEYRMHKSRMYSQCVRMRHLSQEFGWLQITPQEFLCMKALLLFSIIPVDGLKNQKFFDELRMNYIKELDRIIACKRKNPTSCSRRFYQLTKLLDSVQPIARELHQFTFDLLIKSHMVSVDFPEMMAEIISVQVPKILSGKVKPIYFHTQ
Outline: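 EC50 and efficacy came from Hill fits of titrations (up to 92 uM) normalized to 30 nM R1881 as 100% and DMSO as 0%. Compound exposure was 16 h at 37 C on AR-UAS-bla HEK293 cells, with a 405/460/530 nm CCF4 fluorescence read.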

[12] = molecular target: Androgen receptor (Homo sapiens) (UniProt P10275); assay: qHTS assay for small molecule antagonists of androgen receptor signaling (AID 588516; active = well fitted curve in the direction sought with a large enough effect in the signal ratio, with a control signal flat, not every such curve was filed as active; the % refers to the signal ratio; note: % is set by controls: 0 for no effect and ±100 for the full control effect); settings: AR-UAS-bla HEK293, beta-lactamase ratio, antagonist mode, 16 h; series mostly up to 76.8 µM
Outline: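 AR-UAS-bla GripTite HEK 293 cells (2000/well) treated with compound titrations plus 10 nM R1881 for 16 h at 37C. Beta-lactamase read by CCF4 FRET (460/530 nm); IC50 from Hill fits, normalized to R1881 and DMSO control wells.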

[13] = molecular target: Peroxisome proliferator-activated receptor delta (Homo sapiens) (UniProt Q03181); assay: qHTS assay for small molecule agonists of peroxisome proliferator-activated receptor delta signaling (AID 588534; calls by dose curve;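 note: 0% = DMSO basal wells and 100% = positive control agonist at 10 µM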); settings: HEK293T PPARdelta-UAS-bla, beta-lactamase ratio, 18 h; series mostly up to 76.7 µM
Chain of Peroxisome proliferator-activated receptor delta (Homo sapiens) (Q03181 whole entry, looked up): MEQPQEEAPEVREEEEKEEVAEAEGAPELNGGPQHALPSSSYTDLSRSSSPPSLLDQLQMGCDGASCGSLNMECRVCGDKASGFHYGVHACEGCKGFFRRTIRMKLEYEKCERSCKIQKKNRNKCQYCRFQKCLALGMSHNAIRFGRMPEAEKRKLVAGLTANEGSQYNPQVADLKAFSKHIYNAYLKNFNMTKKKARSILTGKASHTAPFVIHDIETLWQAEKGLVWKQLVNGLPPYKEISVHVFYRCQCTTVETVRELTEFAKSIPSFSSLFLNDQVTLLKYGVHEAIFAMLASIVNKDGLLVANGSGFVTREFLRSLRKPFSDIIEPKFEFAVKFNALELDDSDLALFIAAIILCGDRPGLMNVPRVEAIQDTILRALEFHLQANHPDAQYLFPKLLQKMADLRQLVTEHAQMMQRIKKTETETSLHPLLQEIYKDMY
Outline: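 Cells carrying a PPAR-delta beta-lactamase reporter were treated with compounds for 18 h at 37 °C in agonist mode. CCF4 fluorescence was read after 2 h; EC50 and efficacy from Hill fits.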

[14] = qHTS assay for small molecule antagonists of peroxisome proliferator-activated receptor delta signaling (AID 588535; active = well fitted inhibition curve with a large enough effect in the signal ratio, with a control signal flat, not every such curve was filed as active; the % refers to the signal ratio;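 for max response: cells co-treated with a PPAR-delta agonist as stimulator during compound exposure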); settings: HEK293T PPARd-UAS-bla, beta-lactamase FRET ratio, 18 h; 460 nm channel
Outline: (§1)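 HEK293T PPAR-delta-UAS-bla cells, 4000/well, 2% charcoal/dextran FBS; 5 h 37 C; cpd titration; 18 h 37 C; CCF4 2 h RT; FI 460/530 nm; Hill fit → IC50, efficacy.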

[15] = molecular target: Peroxisome proliferator-activated receptor delta (Homo sapiens) (UniProt Q03181); assay: as above; settings: HEK293T PPARd-UAS-bla, beta-lactamase FRET ratio, 18 h; series mostly up to 76.7 µM
Outline: as §1

[16] = molecular target: Thyroid hormone receptor beta (Homo sapiens) (UniProt P10828); assay: qHTS assay for small molecule agonists of thyroid hormone receptor beta signaling (AID 588545; calls by dose curve); settings: TR-UAS-bla GripTite HEK 293, beta-lactamase ratio, agonist mode, 18 h; series mostly up to 76.7 µM
Chain of Thyroid hormone receptor beta (Homo sapiens) (P10828 whole entry, looked up): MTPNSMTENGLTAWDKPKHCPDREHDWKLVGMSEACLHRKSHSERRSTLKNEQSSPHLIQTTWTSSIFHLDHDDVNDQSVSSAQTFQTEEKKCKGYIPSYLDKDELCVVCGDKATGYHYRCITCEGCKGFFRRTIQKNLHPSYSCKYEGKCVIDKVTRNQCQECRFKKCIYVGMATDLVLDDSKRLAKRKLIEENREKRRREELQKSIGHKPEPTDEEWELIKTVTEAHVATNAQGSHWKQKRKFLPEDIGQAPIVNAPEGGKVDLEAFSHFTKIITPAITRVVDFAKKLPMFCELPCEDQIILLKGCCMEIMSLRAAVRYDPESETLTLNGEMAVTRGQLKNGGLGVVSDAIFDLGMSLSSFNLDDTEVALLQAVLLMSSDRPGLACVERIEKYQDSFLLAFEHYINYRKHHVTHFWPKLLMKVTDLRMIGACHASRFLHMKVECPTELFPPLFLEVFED
Outline: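 Agonist activity was read as beta-lactamase CCF4 fluorescence (405 ex, 460/530 em), scaled between DMSO (0%) and 10 nM T3 (100%), then Hill-fitted for EC50 and efficacy. HEK 293 TR-UAS-bla cells in 2% charcoal/dextran FBS medium were exposed 18 h at 37 C.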

[17] = qHTS assay for small molecule activators of the p53 signaling pathway (AID 651743; active = well fitted activation curve with a large enough effect in the signal ratio, not every such curve was filed as active; the % refers to the signal ratio; note: % of control where 0% means no effect); settings: HCT-116 p53RE-bla, beta-lactamase FRET ratio, 16 h; activation: stronger effect = higher value
Outline: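 Read-out is fluorescence intensity from the LiveBLAzer B/G FRET substrate, added for 2 hours at room temperature after HCT-116 p53RE-bla cells had been incubated with compounds for 16 hours at 37 C.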

[18] = qHTS assay for small molecule activators of the nuclear factor-kappa B (NF-kB) signaling pathway (AID 651749; active = well fitted activation curve with a large enough effect in the signal ratio; the % refers to the signal ratio; note: % of control where 0% means no effect); settings: NF-kB-bla ME-180 cells, beta-lactamase FRET ratio, 16 h; activation: stronger effect = higher value
Outline: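 Readout: beta-lactamase reporter driven by an NF-kB response element, detected fluorescently as loss of FRET. Cells were the ME-180 line, treated 16 hr at 37C with pin-transferred compound.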

[19] = molecular target: Tumor necrosis factor (Homo sapiens) (UniProt P01375); assay: qHTS assay to identify small molecules that stimulate Tumor Necrosis Factor-alpha (TNF-alpha) secretion (AID 651757; active = well fitted curve in the direction sought with a large enough effect in the signal ratio; the % refers to the signal ratio; note: 0% is about no effect); settings: Human cells, HTRF 665/615 ratio; series mostly up to 92.2 µM
Chain of Tumor necrosis factor (Homo sapiens) (P01375 whole entry, looked up): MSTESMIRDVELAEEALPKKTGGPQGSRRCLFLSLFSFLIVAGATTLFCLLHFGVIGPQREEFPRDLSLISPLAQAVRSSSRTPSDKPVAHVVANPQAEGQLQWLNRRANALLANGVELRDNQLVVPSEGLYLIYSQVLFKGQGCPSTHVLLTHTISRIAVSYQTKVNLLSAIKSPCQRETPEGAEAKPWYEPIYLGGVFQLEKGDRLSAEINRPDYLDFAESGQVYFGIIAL
Outline: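 THP-1 cells (3000/well) exposed to compounds 17 hrs at 37 C. Secreted TNF-alpha detected by HTRF with cryptate- and XL665-labeled anti-TNF-alpha antibodies after 3 hr at room temperature.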

[20] = molecular target: Nuclear receptor subfamily 1 group I member 2 (Rattus norvegicus) (UniProt Q9R1A7); assay: qHTS assay for small molecule activators of the rat pregnane X receptor (rPXR) signaling pathway (AID 651751; call rule not given here; note: 0% is about no effect); settings: rPXR reporter cells, luciferase (One-Glo), 24 h
Chain of Nuclear receptor subfamily 1 group I member 2 (Rattus norvegicus) (Q9R1A7 whole entry, looked up): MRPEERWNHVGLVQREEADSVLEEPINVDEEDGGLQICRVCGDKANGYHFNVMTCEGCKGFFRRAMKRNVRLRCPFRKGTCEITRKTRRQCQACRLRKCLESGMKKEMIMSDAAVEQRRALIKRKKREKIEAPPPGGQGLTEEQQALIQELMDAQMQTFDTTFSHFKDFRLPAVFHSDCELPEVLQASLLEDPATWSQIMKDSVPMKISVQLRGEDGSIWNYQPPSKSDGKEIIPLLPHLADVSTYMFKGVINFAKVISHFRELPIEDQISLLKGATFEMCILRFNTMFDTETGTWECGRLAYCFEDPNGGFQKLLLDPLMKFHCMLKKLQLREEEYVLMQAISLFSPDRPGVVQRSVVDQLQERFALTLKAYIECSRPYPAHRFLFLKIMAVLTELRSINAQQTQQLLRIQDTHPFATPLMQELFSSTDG

CC(C)(c1ccc(OCC2CO2)cc1)c1ccc(OCC2CO2)cc1 (stereo not given)
35.6%: max response [14]
inactive: Potency [1] > 92 µM | activity change, negative = cytotoxicity [2] -4.11% | activity change, negative = cytotoxicity [3] -5.07% | outcome [4] | outcome [5] | outcome [6] | outcome [7] | outcome [8] | outcome [9] | Potency [10] | activation [11] 11.4% and -15.4% | outcome [12] | Potency [13] | outcome [15] | Potency [16] | activation [17] 1.86% and -8.3% | activation [18] -1.34% and -1.67% | outcome [19] | max response [20] -1.73% and 0.566%
